# Source: PubChem (Broad Institute)
# aSyn 5UTR act: Activators via SNCA 5'UTR binding, MLPCN | activity score, % (tested at 7.5 µM), hits read low | AID 1814 | alpha-synuclein 5'UTR reporter, activators screen | 300,000 compounds, 7.1% hits; in the data active = activity score below about -60%
# Numbers without * were called inactive. The list is a sample of the results.
SMILES,aSyn 5UTR act
Cc1cccc(NC(=O)c2sc3nc(N)c(C#N)cc3c2N)c1,-156*
CCSc1ccc(/C(N)=N/OC(=O)c2cccs2)cn1,-120*
O=C1NC(=O)/C(=C/c2ccc(-c3cccc([N+](=O)[O-])c3)o2)S1,-126*
COC(=O)N/N=C/c1ccc(Oc2ccccc2)cc1,-69*
COCCOC(=O)c1[nH]c2c(c1C)C(=O)CC(c1ccccc1)C2 (stereo unspecified),78
O=C(NCCOc1ccccc1Cl)c1cc(F)c(F)cc1Cl,-123*
COc1ccc(C)cc1NS(=O)(=O)c1ccc(NC(=O)CN(c2cc([N+](=O)[O-])ccc2C)S(C)(=O)=O)cc1,114
Cc1ccnc(NC(=O)C2CC(=O)N(Cc3ccccc3)C2)c1 (stereo unspecified),-112*
CC1(C)CC(=O)c2sc(NC(=O)C3COc4ccccc4O3)nc2C1 (stereo unspecified),-101*
CN1CCN(c2ccc(NC(=O)Cc3ccccc3)cc2)CC1,-68*
CN1C2CCC1/C(=C\c1ccc(F)cc1)C(=O)/C2=C/c1ccc(F)cc1,-134*
O=C(Nc1ccc2ccccc2c1)c1cccc([N+](=O)[O-])c1,-113*
Cc1csc(NC(=O)c2ccc[nH]c2=O)n1,-85*
Cc1ccc(C(=O)/C=C/Nc2ccc3c(c2)OCO3)cc1,-182*
O=C(C1CC1)N1CCN(c2nc3ccccc3s2)CC1,-84*
O=C(Nc1cccc(Br)c1)c1ccn[nH]1,-102*
Fc1ccccc1-c1nc(-c2ccc(Br)o2)no1,-74*
Cc1cc(OCC(=O)N(C)Cc2ccccc2)ccc1Br,-68*
CC1CCCN(c2ncnc3c2cnn3-c2ccccc2)C1 (stereo unspecified),61
Cc1ccc(CNC(=O)Cc2cccs2)cc1,-70*
Cc1c(NC(=O)c2cc(-n3cnnc3)ccc2Cl)cccc1-c1nc2ccccc2s1,-90*
C=CCN(CC=C)CCOc1ccc(OC(C)C)cc1,-63*
CC(C)NC(=O)c1ccc(COc2ccc(C(C)(C)C)cc2)o1,-136*
O=[N+]([O-])c1cc(Cl)cc(/C=N\Nc2ccccn2)c1O,90
CC(C)=CCc1c(O)cc2c(=O)c3ccc(O)cc3oc2c1O,-141*
SMILES,aSyn 5UTR act
O=C(Nc1ccc(N2CCCC2)c(Cl)c1)c1cccnc1,-112*
CN1CCc2nc(NC(=O)c3cccc(OC(F)F)c3)sc2C1,-67*
CN(c1ccc(C(=O)Nc2nccs2)cc1)S(=O)(=O)c1ccccc1,-104*
O=C(Nc1cccc(-c2nc3ccccc3o2)c1)c1ccc(N2C(=O)C3C4C=CC(C4)C3C2=O)cc1 (stereo unspecified),88
CC(=O)Nc1cc(NC(C)=O)c(N=Nc2ccccc2)cc1C,-89*
C/C(=N/NC(=O)c1ccc2c(c1)OCO2)c1cccc([N+](=O)[O-])c1,-133*
Cc1ccc(NC(=O)c2ccccc2)cc1,-164*
O=C(Nc1ccc(N2CCOCC2)c(Cl)c1)c1ccccc1F,-172*
COc1ccc(C(NC(=O)c2cccnc2)c2cc(Cl)c3cccnc3c2O)cc1OC (stereo unspecified),76
CC1CCN(c2ccc3c(c2)S(=O)(=O)c2ccccc2C3=O)CC1,-140*
COc1cccc(C=Nc2ccccc2C(=O)Nc2ccccc2)c1O,-71*
CCOC(=O)Cc1cc(-c2ccc(OC)cc2)nc2ccc3ccccc3c12,-117*
Cc1cc(Cl)ccc1NC(=O)C1COc2ccccc2O1 (stereo unspecified),-85*
CCOC(=O)c1sc(NC(=O)c2ccc(OC)cc2)nc1C,-109*
O=C(C[n+]1cn(C(F)F)c2ccccc21)c1ccc(OC(F)F)cc1,-129*
CCOC(=O)c1cnc(Nc2nc3ccccc3o2)nc1CSc1nnc(C)s1,-86*
CCN1CCN(C(=O)c2ccc3c(=O)n(CCc4ccccc4)c(=O)[nH]c3c2)CC1,-72*
O=C(CSc1nnc(C2CCCCC2)o1)Nc1ccccc1Cl,-138*
O=C(OCCOc1ccccc1)c1n[nH]c2ccccc12,-168*
c1ccc(NCc2nc(-c3ccccc3)no2)cc1,-133*
Cc1ccc(-c2cc(C(=O)NCc3cccs3)no2)cc1,-122*
CC(=O)N1CCc2c(sc(NC(=O)C3COc4ccccc4O3)c2C(N)=O)C1 (stereo unspecified),-74*
Cc1cccc(N=C/C(C(=O)C(F)(F)F)=C(\O)c2ccco2)c1,-167*
O=C(OCc1nc2ccccc2s1)c1ccccc1O,-137*
CCNc1nc(N)nc(Oc2ccc(C(=O)OC)cc2)n1,-71*
SMILES,aSyn 5UTR act
O=C(c1ccc2c3n(nc2c1)-c1ccccc1CO3)N1CCOCC1,-114*
O=C(COc1ccccc1[N+](=O)[O-])Nc1cccnc1,-72*
Fc1ccc(-c2csc(N3CCOCC3)n2)cc1,-129*
COc1ccc(CNC(=O)NC2CCCCC2)cc1,-80*
Cc1ccsc1C(=O)N/N=C/C=C/c1ccccc1[N+](=O)[O-],-138*
COc1ccc(C(=O)Nc2ccc3nc(N4CCN(C)CC4)cc(C)c3c2)c(OC)c1,-78*
O=C(Nc1ccc2nc(-c3ccccc3)[nH]c2c1)c1ccco1,-205*
Cc1cc(C(=O)CSc2cccc[n+]2[O-])c(C)n1-c1ccc(Br)cc1,-150*
CCC(C)c1ccc(NC(=O)c2cccs2)cc1 (stereo unspecified),-71*
COc1ccc(C2CC(c3ccc4ccccc4c3)=NN2C(=O)COC(=O)C2CCC(=O)N2)cc1 (stereo unspecified),-152*
Cc1nc2nc(-c3ccc(Cl)cc3)nn2c(C)c1Cl,-235*
O=C(Nc1ccc(-c2noc(-c3cccs3)n2)cc1)c1cccnc1,-94*
C=CC(C)(C)c1c(O)c(CC=C(C)C)c(O)c2c(=O)c3ccc(O)c(O)c3oc12,73
COc1ccnc(CSC(N)=Nc2ccc(F)cc2)c1,-111*
CCCN1C(=O)c2cccc3c(N4CCCCC4)ccc(c23)C1=O,-83*
COc1ccc(C2CC(c3ccc(Cl)cc3)=NN2C(C)=O)cc1 (stereo unspecified),-116*
CC(C)N1C(=O)CC(Nc2ccc(N3CCOCC3)cc2)C1=O (stereo unspecified),-145*
CCOC(=O)CSc1nc(-c2ccncc2)ccc1C#N,-138*
O=C(NC1=NCCS1)c1ccc(-c2ccc(Cl)cc2)o1,-191*
O=C(c1cc2ccccc2oc1=O)N1CCOCC1,-124*
N#Cc1ccc(OCc2noc(-c3ccsc3)n2)cc1,-81*
CNc1nc(-c2ccc(Cl)cc2)cs1,-204*
c1ccc(Oc2nc(-c3ccccn3)nc3ccccc23)cc1,-64*
CCc1nnc2c3cnn(-c4ccccc4)c3ncn12,-183*
CC1=NN(C(N)=S)C(=O)C1N=Nc1ccc(F)cc1 (stereo unspecified),-89*
SMILES,aSyn 5UTR act
Cc1ccc(NC(=O)c2cc3ccccc3oc2=O)cc1S(=O)(=O)N(C)C,73
COc1ccc(OCCCC(=O)Nc2ccc3c(c2)OCCO3)cc1,-132*
COc1ccc(C)cc1NC(=O)C1COc2ccccc2O1 (stereo unspecified),-67*
COc1ccc(C(=O)COC(=O)c2cccc(-n3cnnn3)c2)c(OC)c1,-104*
Cc1cc(C(=O)NCCC2=CCCCC2)c(C)o1,-123*
Cc1occc1C(=O)NNC(=S)Nc1ccccc1,-88*
CC(C)c1ccc(/C=C2\CC/C(=C\C=N\N(C)C)C2=O)cc1,-73*
O=C(COc1ccc2ccccc2c1Br)NC(=S)Nc1cccc(CO)c1,-66*
Cc1cc(N/N=C/c2ccc(O)c(C)c2O)nc(-c2ccccc2O)n1,87
CN1C(=O)S/C(=C\c2ccc(-n3cncn3)cc2)C1=O,-93*
COc1cccc(NC(=O)c2ccc(-c3ccccc3[N+](=O)[O-])o2)c1,-100*
COc1ccc(/C=C/C(=O)C2C(=O)C=C(C)OC2=O)cc1O (stereo unspecified),-243*
